# Experiments:
# Assay in all cases: PBM binding z-score (relative to random genomic background probes); higher = stronger binding; sequences stand for … in GC…GCGATTGACAGCGTAGAATGAAGG
# [1] = system: PPARg:RXRa DBDmut IVT, anti-RXR (DBD mutation: RXRa K156A/R161A, NR concentration 270 nM, RXRa partner concentration 90 nM)
# In short: (§1)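 The probes on custom Agilent 4×180K protein-binding microarrays were double-stranded, with 34-nt variable regions bearing direct-repeat seeds, single-nucleotide variants, half-site ablations and random human genomic background sequences. Incubation lasted 1 h with ligand-free nuclear receptor dimers in PBS pH 7.4, 2% milk, 0.02% Triton X-100, 1 mM DTT, 0.2 mg/mL BSA and 0.4 mg/ml salmon testes DNA. Antibodies against each partner (one per run) detected bound dimers, and fluorescence scans were regression-normalized. Binding z-scores take the random background probes as reference.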
# [2] = system: PPARg:RXRa IVT, anti-PPARg (NR concentration 270 nM, RXRa partner concentration 90 nM)
# In short: as §1
# [3] = system: PPARg DBDmut:RXRa IVT, anti-PPARg (DBD mutation: PPARg1 K132A/R137A, NR concentration 270 nM, RXRa partner concentration 90 nM)
# In short: as §1
# [4] = system: PPARg DBDmut IVT, anti-PPARg (DBD mutation: PPARg1 K132A/R137A, NR concentration 270 nM)
# In short: as §1
# [5] = system: PPARg homodimer (NR concentration 180 nM)
# In short: as §1
# [6] = system: PXR:RXRa (NR concentration 270 nM, RXRa partner concentration 90 nM)
# In short: as §1
# [7] = system: PXR homodimer (NR concentration 270 nM)
# In short: as §1
# [8] = system: RARa:RXR (NR concentration 270 nM, RXRa partner concentration 90 nM)
# In short: as §1
# [9] = system: RARa homodimer (NR concentration 270 nM)
# In short: as §1
# [10] = system: RARb:RXRa (NR concentration 270 nM, RXRa partner concentration 90 nM)
# In short: as §1
# [11] = system: RARb homodimer (NR concentration 270 nM)
# In short: as §1
# [12] = system: RARg:RXRa (NR concentration 270 nM, RXRa partner concentration 90 nM)
# In short: as §1
# [13] = system: RARg homodimer (NR concentration 270 nM)
# In short: as §1
# [14] = system: RXRa DBDmut IVT, anti-RXR (DBD mutation: RXRa K156A/R161A, NR concentration 90 nM)
# In short: as §1
# [15] = system: RXRa homodimer (NR concentration 180 nM)
# In short: as §1
# [16] = system: THRa:RXRa (NR concentration 90 nM, RXRa partner concentration 90 nM)
# In short: as §1
# [17] = system: THRa homodimer (NR concentration 90 nM)
# In short: as §1
# [18] = system: VDR homodimer (NR concentration 270 nM)
# In short: as §1
Sequence,PBM binding z-score [1],PBM binding z-score [2],PBM binding z-score [3],PBM binding z-score [4],PBM binding z-score [5],PBM binding z-score [6],PBM binding z-score [7],PBM binding z-score [8],PBM binding z-score [9],PBM binding z-score [10],PBM binding z-score [11],PBM binding z-score [12],PBM binding z-score [13],PBM binding z-score [14],PBM binding z-score [15],PBM binding z-score [16],PBM binding z-score [17],PBM binding z-score [18]
CGAACGAGGGCAAGAGTTGATAGCAAATGCCGAT,3.38,2.22,0.196,-0.307,0.163,0.404,-0.197,0.316,-0.216,2.38,1.44,1.67,1.85,1.89,1.1,0.79,-0.443,1.07
TAGCCTAGGTAATGCGGGCCAGTATAGTGTCGGC,0.0726,0.795,-0.707,-0.721,-1.01,-0.858,-1.13,-0.925,-1.12,-0.447,-0.521,-0.6,-0.559,-1.3,-0.499,-0.418,-0.74,-0.784
AGCCAAAGTTCACTAGGTAACGTAAGATTCAGCT,2.5,4.42,0.974,0.266,2.28,3.96,2.4,2.78,0.158,4.68,3.85,4.99,5.83,4.29,3.74,1.91,-0.25,3.46
TCTCGGAGGACACGAAAGGTCCGAGCTCGACATC,1.48,-0.219,-0.586,-0.37,-0.226,0.0287,-0.785,0.412,-1.1,1.47,0.997,0.805,1.35,0.605,0.384,1.62,0.526,0.0895
TCATATAGGTAATACAGGTGAAAGTTGGCATCTA,4.09,3.7,1.17,1.27,1.53,1.23,0.642,1.77,1.84,0.87,0.923,1.02,0.788,1.86,1.69,1.19,0.467,0.572
ACTAGCAAGCCAAGGGTCACTCAAGATTAGTCCG,-0.0877,1.46,-0.235,-0.0767,1.68,3.01,0.0127,3.79,0.419,3.11,3.62,3.45,3.58,0.334,3.69,2.51,0.0458,1.08
CCTAGCAGACCAGGGTCACTCAAGCATTTCGCTT,-0.221,0.416,-0.792,-1.1,0.914,2.63,-0.0947,3.3,-0.0324,2.32,2.68,2.86,1.84,0.63,3.24,2.75,0.798,1.37
TGAATGAGGTTAAAGATCAGTGAACGTGGCGTCG,2.37,3.44,0.722,0.242,1.24,2.01,0.152,3.08,-0.0565,2.09,0.903,2.48,1.37,1.33,3.74,2.58,0.429,0.435
CAAACTAGGTCAAGAGGCCAAAGTCCGCTTCCCG,8.03,8.06,1.13,0.602,1.8,1.56,0.34,2.68,0.79,3.93,3.79,4.65,4.83,1.85,2.98,2.75,0.986,1.03
CGAACTAGGTCAAGGACAGTGTATCTCCGCACGC,7.97,8.01,3.03,0.882,1.62,1.43,-0.0646,2.03,0.437,3.95,3.56,3.8,4.37,1.87,2.55,3.45,2.61,0.841
TGAATGGGGTTAAAGATCAGGGAACGTGGCGTCG,2.89,3.96,1.84,2.48,2.38,3.45,1.64,5,1.66,2.43,1.49,3.19,1.53,1.95,6,2.88,1.23,1.58
ATCTCTACGTAAAAGTTCAGTGAATCCCGAGGAT,-0.177,0.157,1.69,2.47,0.954,1.69,1.8,0.802,1.16,2.35,2.42,1.57,2,0.755,0.831,0.591,0.154,1.5
GCTTACGGGTTAAAGGTTATAGCATGAATAGAAT,1.96,4,0.8,1.12,1.78,4.18,0.49,6.08,1.07,2.31,1.74,3.66,1.37,0.714,6.82,2.8,0.253,0.558
CCGACTGGGGCAGAAAGGTTACCATCCCATCCGG,1.51,1.69,-0.348,-1.37,0.985,0.837,-0.375,1.61,-0.144,1.89,2.3,1.44,1.19,-1.13,1.48,0.817,-0.666,-0.162
ACTATTAGTTGAGACGAGGGCAACCGCTAGGTTG,0.0597,0.177,0.243,0.359,0.0959,1.55,0.226,0.773,0.0804,1.15,1.35,0.408,0.507,0.704,0.516,2.66,0.222,0.863
CATACAGGGTCAGCTAGGCCCGAGTAGGGACGGC,0.974,2.05,0.221,0.342,1.66,2.1,-0.596,3.11,0.256,4.08,3.14,4.41,4.89,1.18,4.55,3.14,0.566,0.91
GCTTACGGGTAAAAGGTTATAGCATGAATAGAAT,1.1,3.12,0.792,0.799,1.62,2.36,0.623,3.75,0.86,1.98,1.59,2.68,1.35,0.423,3.38,1.64,-0.0699,0.48
CCTCCAAGGTCAATGCTAGGTCAGTGAAAGCATT,3.02,3.34,-0.0903,-0.621,4.19,4.52,1.09,5.43,1.36,5.22,5.1,7.37,6.33,3.35,4.78,4.47,2.91,2.71
CGTCCACGGTCAAGGTCAGTGAAAGAGACTCGAA,0.397,1.53,-0.802,-1.07,1.28,1.69,0.177,2.2,0.0153,4.28,3.86,3.41,5.01,0.716,2.45,3.05,1.64,0.791
ATCTCTAGGTAATGATAGTTCAGTGAATGCAAAT,2.25,2.17,1.1,1.74,1.21,1.12,0.747,0.583,0.965,0.694,0.921,0.493,0.864,0.246,0.462,0.79,0.35,0.644
TCTAGTAGGTTACCAATGGGGCATTCAGCTTTCT,5.22,5.27,0.435,0.135,0.405,0.365,-0.176,0.372,5.32e-05,1.26,0.934,1.47,0.705,1.13,0.88,0.163,-0.277,0.254
ACCGACAGGTGATGAAGGTAACTCAGGCTATCAT,0.339,0.157,0.484,0.654,0.0692,-0.165,-0.395,0.291,0.18,0.0834,0.0533,0.16,0.23,-0.271,0.299,0.649,-0.149,-0.217
CCCACTGGGCCACGAAAGGTCATTGATTCAGTGA,4.55,6.02,1.73,0.623,3,5.57,1.48,5.51,1.31,4.1,4.6,4.7,4.33,-0.145,4.87,4.11,1.09,2.4
GGAACGAGGGCAAGTGGATAGCAGAGTTTGATGG,3.83,2.95,0.27,0.066,0.34,0.612,0.421,0.505,-0.0317,2.65,1.59,1.62,2.03,1.93,0.87,1.1,-0.000164,1.39
CCTAATGGGCCATTCAGAGGTCATTGATCATATG,2.5,2.39,0.168,0.266,2.02,4.59,1.84,4.39,0.847,3.27,4.03,4.62,2.88,1.45,4,3.16,1.19,3.03
TCACATAGGTAAAAGGTGAAAGTCGGTGTGGTAA,2.98,3.19,0.93,0.575,1.93,1.81,0.153,3.24,0.922,1.92,1.98,2.02,0.992,1.3,3.3,1.72,0.0653,-0.0676
CCGACTGGGGCAAGGTTAACATAACGCACAGCCA,3.28,3.69,0.246,-0.475,0.856,0.52,-0.244,0.896,0.086,1.74,1.47,1.3,1.3,-0.45,1.38,1.37,-0.033,0.172
TAGACTAGGTCATTGGGCCAGTATAGTACGCATC,5.72,6.51,1.28,0.786,1.15,1.2,0.294,1.65,0.657,3.45,2.75,3.47,4.19,0.824,2.44,2.45,0.646,1.26
ACCTCTAGGTAACCAAGTTCAGTGAATGCCGAAC,3.87,2.09,0.112,0.237,-0.00896,1.65,1.47,0.453,-0.355,0.936,1.28,0.433,0.365,0.736,0.358,1.25,0.385,2.26

# Source: the supplement of paper PMC6555819
